This note sets out measurements from PubChem BioAssay (NCI).

This is part of a sample that, as a whole, favours compounds with a hit. Of some 83,000 tested, about 20% had one in any assay.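 Single-concentration screen, 48 h exposure, 96-well plates. Endpoint: percent growth. Below 10 = active.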 Values without a mark were called inactive. Calls of active or inactive are those of the source.

Test systems include T-47D breast; BT-549 breast; MDA-MB-435 melanoma; SW-620 colon; MCF7 breast; HCT-116 colon; HCC-2998 colon; KM12 colon.
Test in all cases: NCI-60 one-dose screen, 48 h (100 = growth as untreated, 0 = no growth, -100 = all killed)
Conditions in all cases: 10 µM unless noted

As to `O=C(NCCNc1nccc(-c2c(-c3cccc(O)c3)nc3sccn23)n1)Nc1cccc(C(F)(F)F)c1`, the growth in the experiment with T-47D breast was 63.8%; in the experiment on BT-549 breast it was 41.1%; with MDA-MB-435 melanoma it was -3.01% (active); in the experiment on SW-620 colon it was 30.3%; with MCF7 breast, 55.6%; in the experiment with HCT-116 colon, 56.8%. The growth in the experiment on HCC-2998 colon was 23%; in the experiment with KM12 colon, 14%.
Turning to `CC1=C2C(=C[C@@](C)(CO)[C@@H]2OC(=O)N(C)CCN(C)C(=O)OC(C)(C)C)C(=O)[C@](C)(O)C12CC2`, the growth in the experiment on T-47D breast was 45.2%; in the experiment on BT-549 breast it was 56.8%; in the experiment with MDA-MB-435 melanoma, 72.6%; in the experiment on SW-620 colon, 71.3%; in the experiment on MCF7 breast, 34.8%; with HCT-116 colon, 15.9%. Further, the growth is 75.8% with HCC-2998 colon and 74% in the experiment with KM12 colon.
For `COc1ccc2c(c1)C(=O)/C(=C/c1ccc(OCC(=O)c3ccc(Cl)cc3)cc1)O2`, the growth was 72.2% in the experiment on T-47D breast; 80.5% in the experiment with BT-549 breast; 92.8% in the experiment with MDA-MB-435 melanoma; 14.2% with SW-620 colon; 104% in the experiment with MCF7 breast; 30.1% in the experiment with HCT-116 colon. Further, the growth with HCC-2998 colon is 21.2%; in the experiment with KM12 colon, 104%.
On to `COc1ccc(/C(Cl)=N/N=C(\Cl)c2cc(OC)c(OC)c(OC)c2)cc1OC(C)=O`, for which the growth with T-47D breast was 66.2%; in the experiment on BT-549 breast, 96.1%; in the experiment on MDA-MB-435 melanoma it was 99.9%; in the experiment on SW-620 colon, 93.7%; in the experiment with MCF7 breast, 93.9%; in the experiment with HCT-116 colon, 90.5%. Moreover, the growth was 102% in the experiment with HCC-2998 colon and 98.2% with KM12 colon.
Regarding `O=S(=O)(O)c1ccc(F)cc1`, the growth was 98.7% with T-47D breast; 101% in the experiment with BT-549 breast; 108% in the experiment with MDA-MB-435 melanoma; 103% with SW-620 colon; 97.8% with MCF7 breast; 99% with HCT-116 colon. Besides, the growth was 105% in the experiment with HCC-2998 colon and 101% with KM12 colon.
As to `CC(=O)c1cc2c(c(O)c1C)C(=O)C(=O)c1c(O)cccc1-2`, the growth with T-47D breast is -28.5% (active); with BT-549 breast, -94.4% (active); in the experiment on MDA-MB-435 melanoma it was -84.3% (active); in the experiment with SW-620 colon, -69% (active); in the experiment with MCF7 breast, -55.6% (active); with HCT-116 colon it was -85.9% (active). The growth in the experiment with HCC-2998 colon is -84.2% (active); in the experiment on KM12 colon, -50.5% (active).
Regarding `ClC1c2ccccc2CCc2ccccc21`, the growth with T-47D breast was 74.6%; in the experiment with BT-549 breast, 93.8%; in the experiment with MDA-MB-435 melanoma, 110%; in the experiment with SW-620 colon, 101%; in the experiment on MCF7 breast it was 92.1%; in the experiment on HCT-116 colon it was 72.7%. The growth is 107% with HCC-2998 colon and 109% with KM12 colon.
With `Cc1cc(Nc2ccc(Cl)c(Cl)c2)nc(N)n1`, the growth is 79.5% in the experiment with T-47D breast; 94.4% in the experiment with BT-549 breast; 98.3% in the experiment with MDA-MB-435 melanoma; 97.7% with SW-620 colon; 84.4% in the experiment on MCF7 breast; 86.4% in the experiment on HCT-116 colon. For the same compound, the figures for the growth in the experiment on HCC-2998 colon and in the experiment with KM12 colon were 113% and 91.3%, respectively.
For the compound `COc1cc2c(/C=C3/C(=O)Nc4ccc(O)cc43)c(Cl)n(Cc3cc(OC)c(OC)c(OC)c3)c2cc1C`, the growth with T-47D breast was 23.5%; in the experiment on BT-549 breast, -7.31% (active); in the experiment with MDA-MB-435 melanoma, 2.91% (active); with SW-620 colon, 19.3%; in the experiment on MCF7 breast, 3.36% (active); in the experiment on HCT-116 colon, 18.1%. Moreover, the growth in the experiment on HCC-2998 colon was 85.5%; in the experiment on KM12 colon, 16.3%.
For `C[C@H]1C=C(C[C@@H](O)CC#CC#CCCCCC[C@@H](O)[C@H]2CCC(=O)O2)C(=O)O1`, the growth in the experiment with T-47D breast is 92.8%; with BT-549 breast it was 112%; with MDA-MB-435 melanoma it was 111%; in the experiment with SW-620 colon it was 103%; with MCF7 breast, 115%; with HCT-116 colon, 83.2%. Besides, the growth was 105% in the experiment on HCC-2998 colon and 110% in the experiment with KM12 colon.
For `O=c1[nH]ccc2nc(N3CCC(O)CC3)nc(Nc3cccc(C(F)(F)F)c3)c12`, the growth in the experiment on T-47D breast is 61.6%; in the experiment on BT-549 breast it was 16.5%; in the experiment with MDA-MB-435 melanoma, 7.33% (active); in the experiment with SW-620 colon it was 48.9%; with MCF7 breast, 22.4%; in the experiment on HCT-116 colon, 42%. The growth in the experiment on HCC-2998 colon was 83.8%; in the experiment with KM12 colon it was 23%.
As to `CCCCN(CCCC)c1ccc(C(=N)c2ccc(N(C)C)cc2)cc1`, the growth was -23.3% (active) in the experiment with T-47D breast; -72.4% (active) in the experiment with BT-549 breast; -74.1% (active) with MDA-MB-435 melanoma; -85.2% (active) in the experiment on SW-620 colon; -52.9% (active) with MCF7 breast; -100% (active) with HCT-116 colon. The growth was -47.5% (active) in the experiment with HCC-2998 colon and -50.5% (active) in the experiment with KM12 colon.
For `O=C(COc1ccc(Cl)cc1)N1CCN(Cc2ccc3c(c2)OCO3)CC1`, the growth in the experiment on T-47D breast is 78.2%; in the experiment with BT-549 breast, 98.3%; in the experiment on MDA-MB-435 melanoma it was 101%; in the experiment on SW-620 colon it was 97%; in the experiment with MCF7 breast, 103%; with HCT-116 colon it was 102%. Besides, the growth in the experiment with HCC-2998 colon is 99.9%; with KM12 colon it was 102%.
`CC[C@@]1(O)C(=O)OCc2c1cc1n(c2=O)Cc2c-1nc1ccccc1c2/C=N/OC(C)(C)C`: the growth is 2.25% (active) in the experiment on T-47D breast; -7.82% (active) in the experiment with BT-549 breast; 13.5% in the experiment on MDA-MB-435 melanoma; 11.5% with SW-620 colon; 2.42% (active) in the experiment with MCF7 breast; 3.24% (active) in the experiment with HCT-116 colon. Moreover, the values for the growth with HCC-2998 colon and in the experiment with KM12 colon were 6.39% (active) and 1.96% (active), respectively.
